The results in this text go back to ChEMBL document CHEMBL4513216, “Probing the Open Global Health Chemical Diversity Library for Multistage-Active Starting Points for Next-Generation Antimalarials” (ACS Infect Dis, 2020).

Hit rate of the full screen: of about 68,000 compounds, about 2,700 (4%) showed an effect of 50% or more. This is one part of a sample in which strong results are shown more often than they occur.

This experiment has as its system Plasmodium berghei. As to the kind of experiment: Screen against P. berghei liver stage (PbLuc), transformed with Luciferase, at 2uM. The format is functional, HepG2. The conditions noted are these: tested at 2 uM.
For `CN(CC(=O)NCCC#N)C(c1ccccc1)c1ccccc1`, the INHIBITION is 21.71%. Turning to `CN(CC(=O)NCCC#N)C(c1ccccc1)c1ccc(F)cc1` (configuration not stated), the INHIBITION was 13.11%.

In the case of `CC(c1ccccc1)N(C)CC(=O)NCCC#N` (configuration not stated), the INHIBITION is reported as 59.24%. Turning to `O=C(CCc1cc2n(n1)CCN(CCCn1cccc1)C2)N1CCCC1`, the INHIBITION was found to be 5.1%.

In the case of `CC1(C)CC(N(Cc2cccnc2)Cc2cccc(F)c2)CC(C)(C)N1`, the INHIBITION is on record as -4.26%. Turning to `COc1ncc(-c2nccn2CCN(C)C)cn1`, the INHIBITION came out at -37.29%. Take `CCOCCN1CCN(C=C2NN=C(c3occc3C)O2)CC1CC` (configuration not stated): the INHIBITION is listed as 24.82%. With `CCc1nnc2n1CCN(CC(=O)Nc1cc(C)on1)C2`, the INHIBITION was 13.91%. For `O=C(c1ccc[nH]1)N1CCOCC2(C1)CN(c1ccccc1)C(=O)CO2` (configuration not stated) the value was -15.09%; for `c1ccc(N2CCCC3(COCCN(c4nccs4)C3)C2)nc1` (configuration not stated), -29.98%; for `CCc1noc(CS(=O)(=O)c2cccc(OC)c2)n1`, 38.33%. Consider `CCS(=O)(=O)CC(C)N(C)C(=O)NCCc1cccc(F)c1F` (configuration not stated), for which the INHIBITION is recorded as -4.09%. As to `CCc1ccc2c(C3CN(S(C)(=O)=O)C3)ncn2c1`, the INHIBITION worked out at 28.81%. For `CCc1nc(C2CCCN2C(=O)c2ccc(N3CCCC3)nn2)no1` (configuration not stated), the INHIBITION was determined as 63.46%. Regarding `COCc1cnc2n1CCN(C(=O)C1=CCCC1)C2C` (configuration not stated), the INHIBITION stood at 53.46%.

Regarding `Cc1cc(C(=O)N2CCN(Cc3ccsc3)CC2)c(C)n1C1CC1`, the INHIBITION was 53.58%. Turning to `Cc1cnn(CC2CCCN2C(=O)c2cc3ccccc3[nH]2)c1` (configuration not stated), the INHIBITION came out at -20.11%. With `CC(C)C(=O)NC1COC2(CCN(C(=O)c3ccc[nH]3)CC2)C1` (configuration not stated), the INHIBITION is given as 25.46%.

Turning to `COc1cccc(C(O)CN2CCN(C(=O)c3ccsc3)CC2)c1` (configuration not stated), the INHIBITION is 38.49%. Regarding `CNC(=O)c1nc(COc2ccc3c(c2)OCO3)no1`, the INHIBITION is given as -15.12%. For `CC(C)n1nnnc1-c1ccc(NC(=O)CC(F)(F)F)cc1F` the value was -16.15%; for `CN(C)c1cc(CNC(=O)c2ccccc2Cl)ccn1`, 17.19%; for `CCn1nccc1CN(C)C(=O)Cn1nc(C)cc1C`, -47.19%. Take `CCN(C(C)c1cccc(O)c1)S(=O)(=O)c1cccnc1` (configuration not stated): the INHIBITION amounted to 52.83%.

For the compound `Cc1cccc(N2CC3(COCCN(c4ccncn4)C3)OCC2=O)c1` (configuration not stated), the INHIBITION amounted to 7.33%. For `CC(C)NC(=O)C1CN(C(=O)N(C)C)CC12CCOCC2` (configuration not stated), the INHIBITION is 58.87%.

For `Cc1cccn2cc(CC(=O)N3CCCC(n4cncn4)C3)nc12` (configuration not stated), the INHIBITION was -45.23%. On to `CC(=O)c1c(C)nn(S(=O)(=O)c2ccc(Cl)cc2)c1C`, for which the INHIBITION turned out to be 11.8%.

For `O=c1c2c[nH]c(N3CCCCC3)nc-2cn1-c1ccc2c(c1)OCO2`, the INHIBITION amounted to 33.2%. `CC(C)(C(=O)N1CCC(C(N)=O)C1)c1ccccc1F` (configuration not stated): the INHIBITION came to 60.9%.

Turning to `COCc1cnc2n1CCN(C(=O)c1cc3ccccc3o1)C2C` (configuration not stated), the INHIBITION is recorded as -29.49%. Consider `CC1c2ncc(COc3cccnc3)n2CCN1C(=O)C1=CCCC1` (configuration not stated), for which the INHIBITION is recorded as -7.05%. As for `CCN(C)S(=O)(=O)N1C[C@H]2CC[C@@H](C1)N(Cc1cscn1)C2=O`, the INHIBITION is given as 48.21%. The same measure for `CN(C)C1CC2(CCN(C(=O)c3csnn3)CC2)c2ccccc21` (configuration not stated): 24.51%; for `Cc1cccn2c(CNC(C)CCc3ccc(O)cc3)cnc12` (configuration not stated): -19.78%.

As for `CC(C)c1cc(CN(C)C(=O)CN2CCCCC2=O)no1`, the INHIBITION is -11.61%. As to `COc1ccc2nnc(CCC(=O)Nc3nc4c(s3)CCCC4)n2n1`, the INHIBITION was 21.57%.

In the case of `O=C(NCC1CCCOC1)c1ccc(-c2cccs2)[nH]c1=O` (configuration not stated), the INHIBITION was 38.67%.

With `CNC(=O)[C@@H]1C[C@@H](n2cc(-c3ccc(CN4CC=CC4)cc3)nn2)CN1`, the INHIBITION amounted to -21.75%. The same measure for `CN1CCCN(C(=O)c2cc(CN(C)CCc3ccccc3)on2)CC1`: 5.28%; for `CN(Cc1cccnc1)CC1CN(C(=O)C2CC2)Cc2nccn2C1` (configuration not stated): 6.8%. `COCc1ncc(-c2nccn2CCN(C)C)cn1`: the INHIBITION turned out to be -24.39%. With `CCc1nc(-c2ccc(C(=O)N3CCC4(CC3)OCCO4)cc2)no1`, the INHIBITION is listed as 59.75%. On to `CSC(C)C(=O)NCc1ccnc(N2CCN(C)CC2)c1` (configuration not stated), for which the INHIBITION is recorded as 22.29%. In the case of `COCC(=O)N1CCN(C(C)C(=O)NC(C)C)CC1` (configuration not stated), the INHIBITION turned out to be 61.91%. As to `c1cc(CN2CCC(Cc3noc(C4CC4)n3)CC2)c2c(c1)OCO2`, the INHIBITION is 71.06%. On to `O=C(CCN1CCCCC1)N1CCC(Cc2ccc(CO)cc2)C1` (configuration not stated), for which the INHIBITION is listed as 50.61%.

On to `CN(Cc1cccc(OC(F)(F)F)c1)C(=O)c1cnsn1`, for which the INHIBITION is listed as 10.1%.

Turning to `O=C(CCC(=O)N1CCC(c2noc3cc(F)ccc23)CC1)NC1CC1`, the INHIBITION came to 11.87%. The same measure for `Cc1nn(C)c2ncnc(N3CCCC(OCc4cccnc4)C3)c12` (configuration not stated): 70.81%; for `COCCC(=O)N1CCCC(CCC(=O)Nc2ccc(Cl)cc2)C1` (configuration not stated): -0.62%; for `CCCS(=O)(=O)N1CCCC1c1cccc(N(C)C)c1` (configuration not stated): -46.3%. The same measure for `CNC(=O)NC(=O)CSC(C)c1ccccc1F` (configuration not stated): 20.74%; for `CN1Cc2c(C(=O)NC3CCCCC3)ncn2-c2ccccc2S1(=O)=O`: -2.38%; for `O=C(NCCCn1nc2ccccn2c1=O)Nc1ccc(F)cc1F`: 4.96%.

`CCCN(CC(=O)N(C)C)C(=O)c1ccc(-c2nc(C)cs2)cc1`: the INHIBITION was -0.15%. The same measure for `CC(NCc1cnc(N2CCOCC2)nc1)c1ccc(Cl)s1` (configuration not stated): -62.93%; for `Nc1ccc(C(=O)N2CCCC(C(=O)CCc3ccccc3)C2)cn1` (configuration not stated): -62.48%. For the compound `CC(=O)NC(C)C1=CCCN(Cc2ccc(C(=O)O)cc2)C1` (configuration not stated), the INHIBITION is given as 43.44%. For `CCC1=NC(SCC(=O)c2ccc(Cl)cc2)c2cc(CC)sc2N1` (configuration not stated) the value was -77.67%.

For `Cn1ccc(C(=O)Nc2cccc(-c3ccc4c(c3)CCO4)n2)cc1=O`, the INHIBITION is recorded as -17.18%. Take `Cc1cc(F)ccc1N1CCC(N2C[C@@H](C)[C@@](C)(O)C2)CC1`: the INHIBITION came out at 67.28%. For the compound `Cc1cc(CS(=O)(=O)c2ccccc2)no1`, the INHIBITION was 58.69%. Take `CC(=O)N(Cc1ncc(C)o1)C1CCN(Cc2ccccc2F)C1` (configuration not stated): the INHIBITION is 20.35%. Turning to `Cc1cnn(CC2CN(Cc3nnc(C(C)C)o3)CCO2)c1` (configuration not stated), the INHIBITION is reported as -11.91%. Consider `Cc1ccc(C(=O)N2CCCCC2c2[nH]ncc2S(C)(=O)=O)cn1` (configuration not stated), for which the INHIBITION worked out at 19.75%.

For `CS(=O)(=O)CCN(CC1CCCO1)C1CCCC1` (configuration not stated), the INHIBITION is 56.53%. Consider `O=c1c2cn[nH]c2nc(SCCN2CCCC2)n1-c1ccccc1`, for which the INHIBITION was found to be -15.12%. The same measure for `CC(Sc1nnnn1C1CCOCC1)C(=O)NC1CCCCC1` (configuration not stated): -33.07%.

`CC(=O)N1CCN(C(=O)Cc2cnc(-c3c(Cl)cccc3Cl)s2)CC1`: the INHIBITION was 25.61%. As for `O=C(Nc1ccccc1Oc1cccc(F)c1)NC1CCS(=O)(=O)C1` (configuration not stated), the INHIBITION came out at 11.88%. For `CS(=O)(=O)c1cccc(C(=O)NCc2nc3cc(F)ccc3[nH]2)c1`, the INHIBITION was 30.57%.
